Bioassay records deposited in PubChem by Broad Institute.
aSyn UTR act: Activators via SNCA 5'UTR binding, MLPCN; hit rate 7.1% among 300,000; activity score, % (tested at 7.5 µM), hits read low; alpha-synuclein 5'UTR reporter, activators screen; AID 1814; in the data active = activity score below about -60%
* = called active by the depositor. A selection follows.

SMILES | aSyn UTR act
CC1(C)CC(=O)C(N=Nc2ccc(-c3ccccc3)cc2)=C(O)C1 | -84*
CC(C)(C)c1ccc(Cn2c(=N)n(CC(O)c3ccco3)c3ccccc32)cc1 (stereo not given) | 101
CCCOC(=O)c1ccc(NC(=O)C2C3CCC(C3)C2C(=O)O)cc1 (stereo not given) | -85*
O=C(CSc1nnc2ccccn12)Nc1cccc(-c2nc3ccccc3s2)c1 | -134*
c1ccc(-n2cnnc2SCc2nc3ccccc3s2)cc1 | -146*
O=C(CCc1ccccc1)Nc1ccccc1 | -80*
Cc1ccc(NC(CC(=O)c2ccccc2)C(=O)O)cc1Cl (stereo not given) | -125*
Cc1nc2ccc(S(=O)(=O)Nc3cc(-c4nc5cccnc5s4)ccc3C)cc2s1 | -85*
COCOc1ccc(-c2cc(=O)c3c(OCOC)cc(OCOC)cc3o2)cc1 | -125*
C/C(=N\Nc1nc2c(s1)CCCC2)c1ccccc1 | -178*
COc1cccc(NC(=O)Nc2cccc(C)n2)c1 | -110*
CCCN1CCC(Oc2cccc(C(=O)NCCc3ccccc3)c2)CC1 | -72*
Cc1cc(NC(=O)/C=C/c2ccc(Br)cc2)no1 | -74*
CN(C)c1ccc(C(=O)OCc2ccccc2)cc1 | -74*
COCc1cc(=O)n2[nH]c(-c3cccc(Br)c3)cc2n1 | -75*
O=[N+]([O-])c1cc(/C=N/N/C(=N/c2ccccn2)c2ccccn2)ccc1O | -91*
COc1ccc(OC(=O)c2cnn(-c3ccccc3)c2C)cc1 | -222*
CCC(=O)Nc1ccc(Cl)c(NC(=S)NC(=O)c2cc3ccccc3o2)c1 | -95*
O=C(CSc1ncnc2c1oc1ccccc12)c1cccs1 | -125*
Cc1ccc(NC(=O)c2nsc(Cl)c2Cl)cc1 | -113*
Cc1cc(C(=O)CN2C(=O)c3ccccc3S2(=O)=O)c(C)n1-c1ccccc1 | 120
CCCOc1ccc(C(=O)NNC(=S)NC(=O)c2ccco2)cc1 | 52
Cc1ccc(NC2c3ncccc3C(=O)N2c2ccccc2C)cc1C (stereo not given) | -168*
O=C(Cc1ccccc1[N+](=O)[O-])NCc1ccccc1Cl | -147*
CCOc1ccc(NC(=O)Nc2ccc(Br)cn2)cc1 | -105*
SMILES | aSyn UTR act
O=C(CSc1nnc(-c2cccnc2)o1)Nc1cccc(F)c1 | -86*
O=C(Nc1cccc(F)c1)c1ccc2ncsc2c1 | -204*
Cc1ccc(-c2nc(-c3nccc4ccccc34)oc2-c2ccccc2)cc1 | -137*
O=C(NC1CCCCC1)c1ccc2c(c1)OCO2 | -93*
CN1CCN(CCCOc2ccc(-c3ccccc3)cc2)CC1 | -63*
Fc1cccc2sc(Nc3nc4ccccc4s3)nc12 | -309*
COc1ccc(NC(=O)Nc2ccc3oc(C)nc3c2)cc1 | -164*
CCN(CC)Cc1c(O)ccc2c(=O)c(-c3ccccc3)coc12 | -64*
Cc1ccccc1OCc1nc2ccccc2c(=O)n1/N=C/c1ccco1 | -66*
O=C(N/N=C/C(Cl)=C\c1ccccc1)c1cccs1 | -92*
Cc1ccc(Nc2nc(COC(=O)C3CC3)cs2)cc1 | -105*
Cc1ccc(NC(=O)c2cn(-c3cccc(C)n3)cn2)cc1 | -212*
Cc1ccc(NCc2nc3ccccc3n2CCOc2ccccc2)cc1 | -136*
O=C(NCC1CCCO1)c1sc2cc(Cl)ccc2c1Cl (stereo not given) | -124*
CC1CCCC(C)N1C(=O)CSc1nc2ccccc2s1 (stereo not given) | -99*
COCC(=O)Nc1nc(-c2ccccc2)ns1 | -78*
Cc1cc(Cl)ccc1NC(=O)c1ccc2c(c1)OCO2 | -231*
Cc1cc(C)n2nc(-c3cccc(Br)c3)cc2n1 | -114*
CC(C)(C)Cc1nnc(NC(=O)CCc2ccccc2)s1 | -124*
N#C/C(=C\c1ccc(OCc2ccccc2)cc1)C(N)=O | -92*
Cc1cc(C)c2c(N)c(C(=O)N/N=C/c3ccccc3)sc2n1 | -108*
O=C(NC1=NCCS1)Nc1ccccc1 | -121*
O=C1C2C3C=CC(C3)C2C(=O)N1/N=C/c1cn(Cc2ccccc2)c2ccccc12 (stereo not given) | 66
O=C(COc1ccc(F)cc1)N1CCC(c2ccccc2)C1 (stereo not given) | -134*
Cc1ccnc(NC(=O)c2cc3ccccc3oc2=O)c1 | -202*
SMILES | aSyn UTR act
COc1ccc(C(=O)Nc2ccccc2C(=O)Nc2cc(C)ccn2)cc1 | -107*
CC(C)(C)c1cc(NC(=O)c2cccs2)no1 | -77*
C/C(=N\Nc1cccc([N+](=O)[O-])c1)c1ccccc1O | -166*
COc1ccccc1NC(=O)/C=C\c1ccco1 | -84*
CCOC(=O)c1cc(-c2ccccc2)nn1Cc1cc(C)no1 | -81*
O=c1cc(-c2ccccc2)nc2cc(-c3ccc(Br)cc3)[nH]n12 | -94*
COC(=O)c1ccc2nc(-c3cccc(N)c3)cn2c1 | 61
CCc1ccc(NC(=O)Cc2ccc(OC)cc2)cc1 | -67*
Cc1cc(SCC(=O)N/N=C/c2ccc(O)cc2O)nc2ccccc12 | 58
COc1ccc(/C=C/C(=O)OCC(=O)c2ccc3c(c2)NC(=O)CO3)c(OC)c1 | 42
Cc1nc(N)sc1-c1csc(Nc2ccc(Cl)cn2)n1 | -142*
CCn1c(/C=C/c2ccccc2Cl)nc2ccccc2c1=O | -191*
Clc1ccc(-n2ncc3c(NCc4ccco4)ncnc32)cc1 | -227*
COc1ccc(-c2oc3ccccc3c(=O)c2OC(C)=O)cc1 | -174*
COc1ccc(/C(N)=N/OC(=O)c2ccc3c(c2)OCO3)cc1OC | -87*
COC(=O)c1ccc(NC(=O)Nc2ccccc2F)cc1 | -95*
COc1ccc(C)cc1NC(=O)c1cc2c(s1)CCC2 | -143*
COc1ccc(C(=O)O/N=C(\N)c2ccccc2)cc1 | -82*
Nc1ccc2oc(-c3ccccc3Cl)cc(=O)c2c1O | -63*
CCn1cc(Br)c(C(=O)Nc2cccc(SC)c2)n1 | -141*
CCC(=O)Nc1cccc(NC(=O)c2cc3ccccc3o2)c1 | -168*
Cn1c(SCc2ccccc2)nnc1-c1ccc2c(c1)OCO2 | -192*
CCc1cc2c(=O)c(-c3nc4ccccc4n3C)c(COCC(=O)O)oc2cc1O | -81*
CCOC(=O)COn1c(-c2cccc(Cl)c2)nc2ccc([N+](=O)[O-])cc21 | -192*
O=C(c1ccco1)N1CCN(c2ccc(Cl)c(Cl)c2)CC1 | -121*
SMILES | aSyn UTR act
CC(NC(=O)CCc1nnc(-c2ccc(-c3ccccc3)cc2)o1)c1nccs1 (stereo not given) | 89
O=C(Nc1ccc2c(c1)OCCO2)NC12CC3CC(CC(C3)C1)C2 | -195*
COc1cc(Cl)ccc1OCc1cc(C(=O)N(C)CCc2cnn(C)c2)no1 | -91*
Cn1c(O)c(N=Nc2ccc(F)cc2)c2ccccc21 | -62*
O=C(Nc1cccnc1)c1ccc(-c2ccc(Cl)cc2)o1 | -190*
Cc1ccc(NC(=S)N2CCCCCC2)cc1 | -94*
COc1ccccc1-c1nn2c(=O)cc(C)nc2s1 | -72*
COc1ccc(-c2csc(=Nc3ccccc3)n2CCO)cc1 | -100*
CCCC(=O)N/C(N)=N/c1nc2ccccc2o1 | -121*
Cc1sc2ncnc(Sc3ccccc3C(=O)Nc3ccc(Br)cc3)c2c1C | -86*
CCCS(=O)(=O)NCc1cn2c(C)csc2n1 | -112*
O=C(CSCc1ccccc1)N1CCN(c2ccccc2)CC1 | -103*
Cc1cc(C)c2c(n1)sc1c(=O)n(CC(=O)c3ccccc3)cnc12 | -132*
Cc1cccc(NC(=S)NNC(=O)c2ccccc2Br)c1 | -129*
